# aSyn UTR act: Activators via SNCA 5'UTR binding, MLPCN; alpha-synuclein 5'UTR reporter, activators screen; activity score, % (tested at 7.5 µM), hits read low; 300,000 tested, 7.1% active; AID 1814; in the data active = activity score below about -60%
# Starred values were filed as active, the others as inactive. Not all results are given here.
SMILES,aSyn UTR act
N#CC(=C1CCCC1)c1nc(-c2ccccc2)cs1,-187*
Oc1c(/C=N/Nc2cccc3cccnc23)ccc2ccccc12,-164*
O=C1N=C(N2CCCCC2)S/C1=C/C1=Cc2ccccc2OC1,-103*
CC1(C)N=C(N)N=C(N)N1c1ccc(Oc2ccc(Cl)cc2)c(Cl)c1,85
CN(C)c1cccc(C(=O)N/N=C/c2ccsc2)c1,-157*
Cc1cc(Cl)c2oc(C(=O)N3CCN(c4ccncc4)CC3)c(C)c2c1,90
COC(=O)Cc1c(C)c2ccc(OC3CCCCC3=O)c(C)c2oc1=O (configuration not stated),-65*
CCCc1ccc2oc(C(=O)N(C)Cc3ccn[nH]3)c(C)c2c1,-85*
Cc1noc(C(=O)Nc2sc3c(c2C#N)CCC3)c1Cl,-67*
Oc1ccccc1C1NN=C(c2ccccc2)S1 (configuration not stated),-80*
O=C(O)Cc1sc(Nc2ccc(Cl)cc2)nc1-c1cccs1,-188*
CN(C)c1ccc2c(c1)OC(N)=C(C#N)C2c1cccc(F)c1 (configuration not stated),68
Cc1nc(NC(=O)/C=C/c2ccco2)sc1C,-199*
O=C(N/N=C\c1cc(Br)cs1)C1COc2ccccc2O1 (configuration not stated),-127*
Oc1ccc(N=Nc2n[nH]c(-c3ccc(Cl)cc3)n2)cc1,-109*
O=C1N(Cc2ccc(F)cc2)CCN1c1ccc(F)cc1,-81*
Cc1ccc(C(=O)N(C)c2nnc(-c3ccncc3)s2)cc1,-107*
O=C(CSc1ncnc2c1oc1ccccc12)c1cccs1,-125*
O=C(CCSc1ccccc1)Nc1ccccc1Br,-91*
CCc1ccc(NC(=O)Cc2ccc(OC)cc2)cc1,-67*
c1ccc2[nH]c(SCc3ccc(-c4nnco4)cc3)nc2c1,-142*
COCc1nnc(NC(=O)c2sc3ccccc3c2Cl)s1,-102*
COc1ccc(N/N=C(\C#N)C(=N)N2CCCCC2)cc1,-82*
Cc1cc(C)c2nc(-n3nc(C)cc3N)cc(C)c2c1,-162*
CCOCCCNC(=O)C1CCN(Cc2ccc(OCc3ccccc3)c(OC)c2)CC1,-117*
SMILES,aSyn UTR act
CSc1ccc(C2c3[nH]c4ccccc4c3CCN2C(=O)c2ccnn2C)cc1 (configuration not stated),-166*
COc1ccc2oc(C)c(C(=O)c3ccc(C)cc3)c2c1,-86*
C=COCCNC(=O)Nc1ccc(Cl)c(Cl)c1,-127*
Cc1ccc(-c2csc(NC(=O)c3cccc(C)c3)c2C(=O)O)cc1,-71*
N#C/C(=C\c1ccc(N2CCOCC2)c([N+](=O)[O-])c1)c1nc2ccccc2[nH]1,-163*
CCCCOc1ccc(C(=O)Nc2ccc3c(c2)OCO3)cc1,-93*
Clc1ccc(-c2nnsc2SCc2ccccc2)cc1,-75*
COc1ccc(C(=O)/C=C/C(=O)N(CC(=O)NC2CCCCC2)Cc2ccccc2)c(O)c1,67
CC(=O)c1c(C)[nH]c(C(=O)OCc2ccc(Br)cc2)c1C,-74*
COc1cccc(C(NC(C)=O)c2ccc3cccnc3c2O)c1 (configuration not stated),72
Cc1nnc(SCC(=O)c2cc(C)n(-c3ccc4c(c3)OCO4)c2C)s1,-151*
CN(C(=O)c1cc2sccc2n1C)C1CCCCC1,-110*
Cc1ccc2c(COC(=O)c3ccc(NC(=O)CC#N)cc3)cc(=O)oc2c1C,-69*
Cc1ccc(/C=C/c2nnc(-c3ccccc3)o2)cc1,-109*
CCc1nnc(NC(=O)CSc2nc3c(cc2C#N)CCCC3)s1,-91*
CCc1ccc(C(=O)c2cncc(Br)c2)cc1,-63*
O=C(Nc1ccc(Cl)cc1)ON=C1CCCC1,-75*
Cc1cc([N+](=O)[O-])ccc1NC(=O)c1cccc(NC(=O)C(C)C)c1,-99*
S=C(c1ccc(-c2ccc(Cl)cc2Cl)o1)N1CCCC1,-140*
CC(=O)n1cc(N(C(=O)CCl)c2ccccc2)c2ccccc21,106
O=C(Nc1ccccn1)c1cc(-c2cccnc2)nc2ccc(Br)cc12,62
O=C(NCc1cccnc1)c1c[nH]c2cc3c(cc2c1=O)OCCO3,-123*
NS(=O)(=O)c1ccc(N/C=C\C(=O)c2cccc3ccccc23)cc1,-65*
Cc1coc(C)c1C(=O)Nc1ccc2ccccc2c1,-162*
Cc1ccc(NC(=O)CSc2nnc(-c3cccs3)o2)cc1S(=O)(=O)N(C)C,-164*
SMILES,aSyn UTR act
COc1ccc2nc(Nc3nc4cc5c(cc4s3)OCO5)sc2c1,-123*
On1c(-c2ccc(Cl)cc2)nc2ccccc21,-146*
COc1ccc(NC(=O)CSc2ccc3c4c(cccc24)C(=O)c2ccccc2-3)cc1,-65*
CCOc1ccc(/C=N/n2c(C)nc3ccccc3c2=O)cc1,-67*
Cc1ccc(S(=O)(=O)Nc2cccc(-c3ccc(N4CCCCCC4)nn3)c2)cc1C,-117*
CCc1ccc2c(c1)/C(=C/C(=O)c1cccs1)C(=O)N2,-65*
Cc1ccc(C(=O)N2CCN(S(=O)(=O)c3ccccc3[N+](=O)[O-])C2)cc1,-65*
CCCOc1ccc(-c2c(=O)n(OCC(=O)OCC)c3ccccc3[n+]2[O-])cc1,-88*
c1ccc(COc2ccc(OCCOCCn3cncn3)cc2)cc1,-117*
CSc1ccc(/C=N/NC(=O)c2cccs2)cc1,-185*
COc1ccccc1/C=C/C(=O)c1ccccc1,-155*
O=C(NN=C1C2CC3CC1CC(Cl)(C3)C2)c1ccccn1,-137*
COc1ccc(/C=N/Nc2nc3ccccc3[nH]2)c(OC)c1OC,-109*
Nc1nc(N)c2sc3nc4c(cc3c2n1)CCC4,-107*
CCOC(=O)c1cc2c(=O)c3cc(C)ccc3oc2nc1C,-114*
COc1ccc(C(=O)Nc2cc3c(cc2Cl)OCCCO3)cc1,-148*
C1=C(CCNc2ncnc3nc[nH]c23)CCCC1,-116*
CCN1/C(=C\C(=S)Nc2ccccc2)Sc2ccccc21,-144*
COc1ccc(OC)c2sc(N3CCCCC3)nc12,-62*
Oc1cccc(/C=N/Nc2ccc(Cl)nn2)c1,-171*
Cc1ccc2cc(NC(=O)c3ccc(C(C)(C)C)cc3)ccc2n1,-63*
O=C(CNCc1ccccc1)Nc1ccc(Cl)cc1,-82*
Cn1c(=O)c2nc(-c3ccccc3)oc2c2ccccc21,-69*
O=C(Nc1ccc(CN2CCCCC2)cc1)Nc1ccccc1Cl,-90*
O=C(COc1ccccc1)Nc1nnc(C23CC4CC(CC(C4)C2)C3)s1,-75*
Cc1csc(NC(=O)c2ccc(Cl)cc2[N+](=O)[O-])n1,-92*
O=C(Nc1ccc(N2CCOCC2)c(F)c1)c1cccs1,-123*
N#CC1=C(SCC(=O)c2ccccc2)NC2=C(C(=O)CCC2)C1c1ccco1 (configuration not stated),-305*

# Bioassay records (PubChem BioAssay)
